# Measured values published in article PMC4552634, “A New Set of Chemical Starting Points with Plasmodium falciparum Transmission-Blocking Potential for Antimalarial Drug Discovery” (PLoS ONE, 2015).
# In all, about 13,000 compounds went through this assay and about 3,200 (25%) showed an effect of 50% or more. The list shows a part of the results.
# Tested on: P. falciparum stage V gametocytes
# Set-up: BacTiter-Glo ATP luminescence viability of purified stage V gametocytes in 384-well plates, per cent inhibition versus DMSO
# Conditions: 48 h, 5 µM; inhibitor
row,Compound,% Inhibition [%]
1,Cc1cc(C(=O)NC2CCN(Cc3ccccc3)CC2)ccc1-c1nc2cc(Cl)c(Cl)cc2[nH]1 [TCMDC-140081],10.28
2,Oc1ccc2ccccc2c1CNC1CCCCCC1 [TCMDC-137607],9.064
3,Cc1[nH]c(C)c(-c2ccc(C(=O)c3ccc(Cl)cc3)cc2)c(=O)c1Br [TCMDC-137407],68.89
4,Cc1ccc2c(c1)c(C1CCN(C(=O)c3ccc([N+](=O)[O-])o3)CC1)cn2C [TCMDC-124787],93.47
5,CN(C)CCN(C)Cc1ccc(-c2ccc3c(Nc4ccc(Cl)cc4F)ccnc3c2)o1 [TCMDC-138388],33.59
6,CN1CCCN(Cc2ccc(-c3ccc(NC(=O)c4cccc(C#N)c4)cc3)cc2)CC1 [TCMDC-132594],-1.455
7,CCCCc1ccc(C(=O)Nc2ccc3nc(N4CCN(CC)CC4)cc(C)c3c2)cc1 [TCMDC-125578],-16.83
8,COc1ccc(C=NNc2nc(-c3ccccc3)cc(=O)[nH]2)cc1OC [TCMDC-124217],8.014
9,CC(C)COc1ccc(Cl)cc1Cc1ccc(-c2nc3cc(F)c(F)cc3[nH]2)o1 [TCMDC-136561],53.5
10,Cc1cccc2[nH]c(-c3ccc(-c4ccc(NC(=O)Nc5ccc(Cl)c(Cl)c5)cc4)cc3)nc12 [TCMDC-133281],-29.93
11,NC1CCCN(Cc2ccc(-c3ccc(-c4nc5ccc(F)cc5[nH]4)s3)cc2)C1 (stereo not drawn) [TCMDC-133856],57.48
12,COC(=O)c1cccc(CNCc2ccc(-c3ccc(-c4nc5ccc(F)cc5[nH]4)s3)cc2)c1 [TCMDC-132951],-33.43
13,Nc1nc(N)c2c(ccc3c2ccn3Cc2cccc3ccccc23)n1 [TCMDC-137996],88.02
14,COc1cc(CCN(C)Cc2ccc(OC)c(OC)c2)ccc1NC(=O)c1cccc2c(=O)c3cccc(F)c3[nH]c12 [TCMDC-131854],37.94
15,Fc1ccc(-c2cncc(-c3ccc(F)cc3)n2)cc1 [TCMDC-137988],-9.929
16,COc1ccc(CC(=O)Nc2ccc(Nc3nc(C)cc(N(C)C)n3)cc2)cc1 [TCMDC-124973],14.2
17,Nc1ncnc2occ(-c3ccc(NC(=O)Nc4cc(C(F)(F)F)ccc4F)cc3)c12 [TCMDC-141371],14.45
18,COc1ccc(-c2nonc2NC(=O)c2ccc(OC(C)C)cc2)cc1OC [TCMDC-125130],61.65
19,NCCc1cccc(-c2cnc3[nH]cc(-c4ccc(C(=O)O)cc4)c3c2)c1.O=C(O)C(F)(F)F [TCMDC-136363],-2.826
20,Cc1[nH]c(C)c(-c2ccc(OCc3cc(C(F)(F)F)cc(C(F)(F)F)c3)nc2)c(=O)c1Br [TCMDC-135815],65.31
21,CCNc1cc(C)nc(Nc2ccc(NC(=O)c3ccco3)cc2)n1 [TCMDC-124982],-6.858

row,Compound,% Inhibition [%]
1,Cc1cc(C(=O)CN2C(=O)NC3(CCCc4ccccc43)C2=O)c(C)n1Cc1ccc(F)cc1 (stereo not drawn) [TCMDC-125057],-27.15
2,COc1ccc2nc(C)cc(Nc3ccc(Oc4ccc(Cl)c5ccccc45)c(Cl)c3)c2c1 [TCMDC-123856],5.816
3,O=C(/C=C/c1ccc(Cl)c(Cl)c1)NC1CCN(CCCNC(=O)c2cccc(Cl)c2)CC1 [TCMDC-133356],10.9
4,Cc1[nH]c(C)c(C2CCC(c3ccc(Cl)cc3)CC2)c(=O)c1Cl (stereo not drawn) [TCMDC-137423],63.6
5,c1ccc(Oc2ccc(Nc3ccnc4cc(-c5cccc(CNCCN6CCOCC6)c5)ccc34)cc2)cc1 [TCMDC-138474],52.49
6,CCn1cnc2c(N3CCCS3(=O)=O)cc(C(=O)N[C@@H](Cc3ccccc3)[C@H](O)CNC(C)(C)c3cccc(C(F)(F)F)c3)cc21 [TCMDC-135450],36.58
7,COc1ccc(C(=O)COc2cccc(/C=C/C(=O)O)c2)cc1OC [TCMDC-137318],-6.983
8,O=C(NCCCCN1CCC(c2ccc(-c3ccco3)cc2)CC1)c1ccc(NC(=O)c2ccc(Cl)cc2)cc1 [TCMDC-138321],113.6
9,CCCCCc1cc(O)c2c(c1)OC(C)(C)CC2C1=CCN(Cc2cnc3ccccc3c2)CC1 (stereo not drawn) [TCMDC-131418],-11.08
10,O=C(Cn1c(CCc2cccc(F)c2F)cc(=O)c2cccnc21)N(CCCn1ccnc1)Cc1ccc(-c2ccc(C(F)(F)F)cc2)cc1 [TCMDC-141469],1.607
11,COCCNCc1cccc(-c2ccc3nccc(Nc4cc(O)ccc4C)c3c2)c1 [TCMDC-138480],40.94
12,Cc1cccn2c(=O)c3cc(C(=O)NC(C)c4ccccc4)c(=N)n(CCc4ccccc4)c3nc12 (stereo not drawn) [TCMDC-124469],-59.42
13,O=C(COc1cccc([N+](=O)[O-])c1)Nc1ccc(-c2nc3ccccc3[nH]2)cc1 [TCMDC-123683],43.84
14,COc1cc2nc(-c3ccccc3)nc(N3CCN(CC(=O)N4CCCC4)CC3)c2cc1OC [TCMDC-125097],-15.61
15,N#Cc1ccc(NC(=NC2CCN(Cc3ccccc3)CC2)Nc2ccccc2Cl)c(O)c1 [TCMDC-140256],-5.798
16,CN1C(=CC(=O)NC(=O)c2ccccc2)C(C)(C)c2ccccc21 [TCMDC-136649],14.63
17,CCOC(=O)c1cn(CC)c2cc(OCc3ccccc3)ccc2c1=O [TCMDC-141680],0.3884
18,Oc1ccc(CCCNc2nc(NCc3ccccc3-c3ccccc3)nc(NC3CCNCC3)n2)cc1 [TCMDC-133389],58.76
19,O=C(c1cccc(-c2cccc(-c3nc4cc(C(F)(F)F)ccc4[nH]3)c2)c1)N1CCCCC1CN1CCC(O)C1 (stereo not drawn) [TCMDC-132346],-18.68
20,O=C(N[C@H]1CCN(Cc2ccc(OCCN3CCCC3)c3ccccc23)C1)c1ccc(Cl)c(Cl)c1 [TCMDC-140268],76.23
21,O=C(Nc1cccc(C(F)(F)F)c1)NC1CCN(c2ccnc3cc(Cl)ccc23)CC1 [TCMDC-133567],-12.77

row,Compound,% Inhibition [%]
1,CCOc1cc(C(=O)Nc2cccnc2)ccc1-c1nc2cc(Cl)c(Cl)cc2[nH]1 [TCMDC-140059],1.839
2,CCCCCCCc1cc(O)c2c3c(c(=O)oc2c1)CN(C)CC3 [TCMDC-124145],8.32
3,COc1ccc(NC(=O)NC2CCN(c3ccnc4cc(Cl)ccc34)C2)cc1 (stereo not drawn) [TCMDC-133647],-25.5
4,O=S(=O)(c1cccc(Cl)c1F)N(CCC(O)(C(F)(F)F)C(F)(F)F)Cc1cccc(O)c1 [TCMDC-133479],57.98
5,FC(F)(F)c1ccc2nccc(NCc3ccccc3)c2c1 [TCMDC-138259],-8.95
6,C[C@@H](COc1ccccc1)NCC(O)c1ccc([N+](=O)[O-])c(OCc2ccccc2)c1 (stereo partly drawn) [TCMDC-132032],7.287
7,Cc1[nH]c2ccc(NS(C)(=O)=O)cc2c1C1CCN(CC2CCN(C(=O)/C=C/c3ccc(Cl)c(Cl)c3)CC2)CC1 [TCMDC-140125],-39.53
8,COc1ccc2c(=O)ccn(CCN3CCC(NCc4ccc5c(n4)NC(=O)CS5)CC3)c2c1 [TCMDC-141809],-63.52
9,COc1ccc(Cl)cc1N1CCN(CCCNC(=O)c2ccc(-c3nc4cc(Cl)c(C)cc4[nH]3)c(F)c2)CC1 [TCMDC-140030],-22.25
10,O=C(Nc1ccc(OCc2ccccc2)cc1)c1nc2ccccc2nc1Cl [TCMDC-124732],4.904
11,COc1ccc(CC(=O)NC(CCN2CCC3(CCc4ccccc43)CC2)c2ccc(Cl)c(Cl)c2)cc1 (stereo not drawn) [TCMDC-141762],-72.25
12,C=CCNC(=O)C(C)c1ccc2cc(OC)ccc2c1 (stereo not drawn) [TCMDC-132021],24.74
13,OCCn1c(CNCCCNc2nc3ccccc3[nH]2)cc2c(Cl)cc(Cl)cc21 [TCMDC-140142],2.661
14,Oc1cc(Nc2ccnc3ccc(I)cc23)c(F)cc1Cl [TCMDC-138500],-12.42
15,NC(N)=Nc1nccc(NCc2ccccc2)n1 [TCMDC-141971],14.91
16,Oc1ccccc1CN1CCC(CCOC(c2ccccc2)c2ccc(Cl)cc2)CC1 (stereo not drawn) [TCMDC-136039],23.64
17,CC(C)(C)N1CCC(N(Cc2ccc(-c3ccc(C(F)(F)F)cc3)cc2)C(=O)Cn2c(CCc3cccc(F)c3F)cc(=O)c3cccnc32)CC1 [TCMDC-136011],120.6
18,C[C@H](Cc1ccc(OCCCCCCOc2ccc(C[C@@H](C)N[C@H](C)c3ccccc3)cc2)cc1)NC[C@H](O)c1cccc(Cl)c1 [TCMDC-131564],103.4
19,Cc1nc(-c2cccc3c(NC(=O)Nc4ccc5nccc(N6CCN(C)CC6)c5c4)cccc23)no1 [TCMDC-139340],66.85
20,CC1(C)N=C(N)N=C(N)N1OCC1COc2ccccc2O1 (stereo not drawn) [TCMDC-131585],1.956
21,COc1cc2nc(N3CCC(CNC(=O)c4ccc(-c5ccc(C#N)cc5)cc4)CC3)nc(N)c2cc1OC [TCMDC-138713],15.4
